From article PMC7862700, “An all-to-all approach to the identification of sequence-specific readers for epigenetic DNA modifications on cytosine” come the findings set out here.

Holding throughout (experiment): DAPPL (digital affinity profiling via proximity ligation, sequencing); 10 mM Tris-HCl pH 7.5, 50 mM NaCl, 1 mM DTT, 4% glycerol, room temperature, 30 min; GST-TFs on glutathione beads, 16-mer random dsDNA library, 0.1% formaldehyde crosslink after washing; high values mean tight binding
What all share (details): protein: recombinant; tags: N-terminal GST; dsDNA, one strand shown

Experiment [1] addresses T1, FLI1 (Homo sapiens, UniProt Q01543 1-452).
T1 sequence: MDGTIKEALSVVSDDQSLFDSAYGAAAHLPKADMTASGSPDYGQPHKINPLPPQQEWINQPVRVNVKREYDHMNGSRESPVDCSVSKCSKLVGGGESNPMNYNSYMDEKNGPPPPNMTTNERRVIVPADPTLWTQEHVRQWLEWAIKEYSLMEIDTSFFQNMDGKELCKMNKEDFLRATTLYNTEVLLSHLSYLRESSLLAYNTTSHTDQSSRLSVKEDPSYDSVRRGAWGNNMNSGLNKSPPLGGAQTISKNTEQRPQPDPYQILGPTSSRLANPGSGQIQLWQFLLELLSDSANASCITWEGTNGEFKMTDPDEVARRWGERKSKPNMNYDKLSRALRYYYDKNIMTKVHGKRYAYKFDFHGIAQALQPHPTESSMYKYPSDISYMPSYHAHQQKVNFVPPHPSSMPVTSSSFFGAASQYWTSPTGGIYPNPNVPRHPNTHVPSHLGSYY
The method, boiled down: (§1)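 GST fusions of human transcription factors were expressed in yeast and captured with glutathione beads. Once given DNA barcodes and pooled alongside a tag-only sample, they were incubated for 30 min at room temperature with 200 nmole of a random double-stranded 16-mer DNA library in Tris/NaCl/DTT/glycerol buffer, then washed, crosslinked (0.1% formaldehyde), proximity-ligated, PCR-amplified and sequenced on an Illumina NextSeq500. The binding signal of each hexamer is its read frequency for a factor divided by its frequency for the tag-only sample.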

Experiment [2] has as its target T2, ELK1 (Homo sapiens, UniProt P19419 1-428).
T2 sequence: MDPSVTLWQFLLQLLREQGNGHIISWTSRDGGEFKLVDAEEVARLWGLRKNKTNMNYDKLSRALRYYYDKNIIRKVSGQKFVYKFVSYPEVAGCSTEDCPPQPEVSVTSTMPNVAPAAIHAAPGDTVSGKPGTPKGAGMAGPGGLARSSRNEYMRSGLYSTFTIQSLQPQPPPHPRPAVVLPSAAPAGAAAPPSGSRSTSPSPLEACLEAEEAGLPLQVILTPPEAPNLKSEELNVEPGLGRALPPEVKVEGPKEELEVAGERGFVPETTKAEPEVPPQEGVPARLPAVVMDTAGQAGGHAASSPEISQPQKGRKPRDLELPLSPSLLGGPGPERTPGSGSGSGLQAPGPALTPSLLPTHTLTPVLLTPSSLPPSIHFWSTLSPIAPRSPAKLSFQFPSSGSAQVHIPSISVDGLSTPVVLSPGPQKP
The method, boiled down:
as §1

Experiment [3] addresses T3, GABPA (Homo sapiens, UniProt Q06546 1-454).
T3 sequence: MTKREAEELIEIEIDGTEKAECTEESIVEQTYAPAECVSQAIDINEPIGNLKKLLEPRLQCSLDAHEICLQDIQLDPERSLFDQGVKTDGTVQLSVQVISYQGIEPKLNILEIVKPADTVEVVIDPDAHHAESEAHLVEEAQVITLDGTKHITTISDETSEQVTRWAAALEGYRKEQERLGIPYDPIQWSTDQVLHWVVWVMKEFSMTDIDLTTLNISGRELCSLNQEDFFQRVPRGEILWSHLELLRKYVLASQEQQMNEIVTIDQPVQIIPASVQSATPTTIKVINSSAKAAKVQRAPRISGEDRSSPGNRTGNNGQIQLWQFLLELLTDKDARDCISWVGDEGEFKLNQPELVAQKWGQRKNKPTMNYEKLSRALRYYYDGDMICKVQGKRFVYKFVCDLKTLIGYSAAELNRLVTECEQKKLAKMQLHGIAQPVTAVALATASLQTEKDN
The method, boiled down: as §1

Experiment [4] concerns the target T4, ERG (Homo sapiens, UniProt P11308 1-479).
T4 sequence: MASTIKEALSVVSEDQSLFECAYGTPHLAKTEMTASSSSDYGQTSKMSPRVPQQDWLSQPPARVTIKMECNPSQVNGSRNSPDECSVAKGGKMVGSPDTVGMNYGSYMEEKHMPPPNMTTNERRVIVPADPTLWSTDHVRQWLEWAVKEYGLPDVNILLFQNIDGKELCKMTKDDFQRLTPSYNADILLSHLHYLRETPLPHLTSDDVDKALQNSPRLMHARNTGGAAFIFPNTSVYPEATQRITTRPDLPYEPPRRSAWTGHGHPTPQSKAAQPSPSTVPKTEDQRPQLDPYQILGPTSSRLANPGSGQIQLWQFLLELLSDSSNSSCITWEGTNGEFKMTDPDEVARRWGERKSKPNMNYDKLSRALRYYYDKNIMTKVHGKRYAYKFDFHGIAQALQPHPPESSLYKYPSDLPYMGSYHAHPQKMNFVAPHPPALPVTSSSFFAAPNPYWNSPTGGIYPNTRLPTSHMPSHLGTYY
The method, boiled down: as §1

For experiment [5], the target named is ELF1 (Homo sapiens, UniProt P32519 1-619). The method, boiled down: as §1
Experiment [6] deals with T5, EHF (Homo sapiens, UniProt Q9NZC4 1-300).
T5 sequence: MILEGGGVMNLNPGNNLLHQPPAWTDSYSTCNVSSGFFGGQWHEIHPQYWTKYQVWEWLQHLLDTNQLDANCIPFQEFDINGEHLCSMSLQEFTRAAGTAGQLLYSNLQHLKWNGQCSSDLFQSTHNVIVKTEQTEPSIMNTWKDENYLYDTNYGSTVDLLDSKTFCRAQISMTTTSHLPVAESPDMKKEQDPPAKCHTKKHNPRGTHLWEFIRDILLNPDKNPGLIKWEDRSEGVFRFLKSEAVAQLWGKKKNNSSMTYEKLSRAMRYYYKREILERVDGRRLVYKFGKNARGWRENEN
The method, boiled down: as §1

Experiment [7] addresses SPI1 (Homo sapiens, UniProt P17947 1-270). The method, boiled down: as §1
Experiment [8] has as its target SPIB (Homo sapiens, UniProt Q01892 1-262). The method, boiled down: as §1
Experiment [9] addresses T6, ELK3 (Homo sapiens, UniProt P41970 1-407).
T6 sequence: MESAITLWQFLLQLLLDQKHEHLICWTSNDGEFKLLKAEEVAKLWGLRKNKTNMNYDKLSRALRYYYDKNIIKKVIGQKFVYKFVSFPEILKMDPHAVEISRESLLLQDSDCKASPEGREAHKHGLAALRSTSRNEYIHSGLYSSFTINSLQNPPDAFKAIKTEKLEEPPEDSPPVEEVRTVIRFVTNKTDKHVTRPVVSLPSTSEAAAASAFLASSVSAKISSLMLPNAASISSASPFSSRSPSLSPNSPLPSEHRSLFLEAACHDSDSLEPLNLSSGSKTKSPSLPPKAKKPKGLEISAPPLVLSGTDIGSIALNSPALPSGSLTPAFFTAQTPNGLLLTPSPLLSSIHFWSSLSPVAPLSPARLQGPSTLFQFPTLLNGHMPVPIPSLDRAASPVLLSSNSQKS
The method, boiled down: as §1

In experiment [10] the target is T7, FEV (Homo sapiens, UniProt Q99581 1-238).
T7 sequence: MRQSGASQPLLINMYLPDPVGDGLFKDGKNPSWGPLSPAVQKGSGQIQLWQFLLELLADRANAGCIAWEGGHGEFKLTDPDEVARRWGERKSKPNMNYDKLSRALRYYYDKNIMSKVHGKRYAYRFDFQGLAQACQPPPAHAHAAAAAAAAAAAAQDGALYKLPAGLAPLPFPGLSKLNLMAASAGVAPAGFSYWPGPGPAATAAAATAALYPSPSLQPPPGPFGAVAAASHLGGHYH
Summed up: as §1

Experiment [11] deals with ETV5 (Homo sapiens, UniProt P41161 1-510). The method, boiled down:
as §1

Experiment [12] concerns the target T8, SPIC (Homo sapiens, UniProt Q8N5J4 1-248).
T8 sequence: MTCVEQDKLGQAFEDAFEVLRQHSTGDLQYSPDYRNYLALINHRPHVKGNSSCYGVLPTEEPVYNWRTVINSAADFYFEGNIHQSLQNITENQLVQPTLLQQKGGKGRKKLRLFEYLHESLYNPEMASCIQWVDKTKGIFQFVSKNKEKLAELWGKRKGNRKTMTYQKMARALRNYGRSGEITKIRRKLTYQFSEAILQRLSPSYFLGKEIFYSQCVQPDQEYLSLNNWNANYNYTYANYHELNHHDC
Summed up:
as §1

Experiment [13] has as its target ELF4 (Homo sapiens, UniProt Q99607 1-663). Summed up: as §1
Experiment [14] concerns the target T9, ELK4 (Homo sapiens, UniProt P28324-2 1-405).
T9 sequence: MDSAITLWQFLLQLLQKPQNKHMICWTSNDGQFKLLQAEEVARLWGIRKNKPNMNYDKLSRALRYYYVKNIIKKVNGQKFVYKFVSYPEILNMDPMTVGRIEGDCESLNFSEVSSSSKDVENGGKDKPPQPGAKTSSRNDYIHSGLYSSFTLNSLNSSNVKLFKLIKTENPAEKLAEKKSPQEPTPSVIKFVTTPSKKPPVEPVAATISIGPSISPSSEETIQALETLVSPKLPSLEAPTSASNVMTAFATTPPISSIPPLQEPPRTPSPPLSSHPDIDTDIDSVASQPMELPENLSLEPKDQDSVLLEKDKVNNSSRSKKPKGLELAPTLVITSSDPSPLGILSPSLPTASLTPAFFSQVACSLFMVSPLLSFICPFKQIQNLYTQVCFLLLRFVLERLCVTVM
The method, boiled down: as §1

In experiment [15] the target is T10, ETV2 (Homo sapiens, UniProt O00321 1-342).
T10 sequence: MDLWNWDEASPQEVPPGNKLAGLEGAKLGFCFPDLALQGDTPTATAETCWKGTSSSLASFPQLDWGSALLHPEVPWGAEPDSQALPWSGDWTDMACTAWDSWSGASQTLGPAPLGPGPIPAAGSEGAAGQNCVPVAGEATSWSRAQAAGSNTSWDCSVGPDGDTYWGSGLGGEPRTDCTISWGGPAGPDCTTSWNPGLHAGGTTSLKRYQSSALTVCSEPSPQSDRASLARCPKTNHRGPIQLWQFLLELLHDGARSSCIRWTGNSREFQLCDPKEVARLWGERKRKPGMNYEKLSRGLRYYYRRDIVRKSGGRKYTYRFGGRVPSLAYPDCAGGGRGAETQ
Summed up:
as §1

Experiment [16] addresses T11, ELF3 (Homo sapiens, UniProt P78545 1-371).
T11 sequence: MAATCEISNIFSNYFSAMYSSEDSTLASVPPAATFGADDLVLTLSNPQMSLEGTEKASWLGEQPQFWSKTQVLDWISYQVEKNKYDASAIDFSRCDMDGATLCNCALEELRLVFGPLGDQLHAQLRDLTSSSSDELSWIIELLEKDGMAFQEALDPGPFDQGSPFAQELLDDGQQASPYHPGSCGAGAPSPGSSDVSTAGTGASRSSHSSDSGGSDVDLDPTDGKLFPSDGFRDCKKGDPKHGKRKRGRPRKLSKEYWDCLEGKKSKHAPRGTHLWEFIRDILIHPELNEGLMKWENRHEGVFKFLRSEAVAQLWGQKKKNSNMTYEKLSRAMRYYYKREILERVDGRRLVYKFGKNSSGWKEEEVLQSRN
Summed up:
as §1

Experiment [17] addresses ETV1 (Homo sapiens, UniProt P50549 1-477). Summed up: as §1

Chain of ETV5 (P41161 whole entry): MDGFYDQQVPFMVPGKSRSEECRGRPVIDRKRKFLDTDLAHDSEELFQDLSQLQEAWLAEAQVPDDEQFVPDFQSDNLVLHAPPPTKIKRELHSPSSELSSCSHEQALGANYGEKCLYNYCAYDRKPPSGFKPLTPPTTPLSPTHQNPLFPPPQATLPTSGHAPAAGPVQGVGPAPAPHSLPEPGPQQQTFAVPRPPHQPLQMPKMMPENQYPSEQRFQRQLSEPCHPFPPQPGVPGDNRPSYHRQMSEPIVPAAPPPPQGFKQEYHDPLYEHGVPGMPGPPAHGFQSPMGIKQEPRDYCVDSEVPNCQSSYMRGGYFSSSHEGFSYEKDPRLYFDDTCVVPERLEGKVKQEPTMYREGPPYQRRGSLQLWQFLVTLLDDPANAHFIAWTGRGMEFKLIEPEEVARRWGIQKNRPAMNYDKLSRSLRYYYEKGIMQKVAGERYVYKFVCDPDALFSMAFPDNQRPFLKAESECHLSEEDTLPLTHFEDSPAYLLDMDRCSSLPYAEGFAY
Chain of ELF4 (Q99607 whole entry): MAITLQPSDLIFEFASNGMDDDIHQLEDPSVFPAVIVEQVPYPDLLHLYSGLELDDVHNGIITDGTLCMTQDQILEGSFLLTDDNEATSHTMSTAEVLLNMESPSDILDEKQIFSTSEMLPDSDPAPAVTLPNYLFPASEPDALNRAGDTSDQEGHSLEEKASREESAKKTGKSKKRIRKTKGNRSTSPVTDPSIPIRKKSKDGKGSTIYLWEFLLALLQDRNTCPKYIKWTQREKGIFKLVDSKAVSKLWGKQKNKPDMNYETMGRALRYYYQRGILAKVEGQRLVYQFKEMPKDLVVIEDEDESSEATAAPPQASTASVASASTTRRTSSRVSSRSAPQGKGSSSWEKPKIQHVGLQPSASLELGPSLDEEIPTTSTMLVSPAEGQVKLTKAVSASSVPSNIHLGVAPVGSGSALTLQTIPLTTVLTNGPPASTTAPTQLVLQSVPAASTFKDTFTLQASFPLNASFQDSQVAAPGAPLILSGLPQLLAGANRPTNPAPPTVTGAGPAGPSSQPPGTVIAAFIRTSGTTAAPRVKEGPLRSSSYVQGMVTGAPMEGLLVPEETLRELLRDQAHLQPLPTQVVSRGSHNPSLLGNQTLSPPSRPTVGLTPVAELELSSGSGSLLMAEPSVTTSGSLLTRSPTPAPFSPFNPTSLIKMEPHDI
Chain of ETV1 (P50549 whole entry): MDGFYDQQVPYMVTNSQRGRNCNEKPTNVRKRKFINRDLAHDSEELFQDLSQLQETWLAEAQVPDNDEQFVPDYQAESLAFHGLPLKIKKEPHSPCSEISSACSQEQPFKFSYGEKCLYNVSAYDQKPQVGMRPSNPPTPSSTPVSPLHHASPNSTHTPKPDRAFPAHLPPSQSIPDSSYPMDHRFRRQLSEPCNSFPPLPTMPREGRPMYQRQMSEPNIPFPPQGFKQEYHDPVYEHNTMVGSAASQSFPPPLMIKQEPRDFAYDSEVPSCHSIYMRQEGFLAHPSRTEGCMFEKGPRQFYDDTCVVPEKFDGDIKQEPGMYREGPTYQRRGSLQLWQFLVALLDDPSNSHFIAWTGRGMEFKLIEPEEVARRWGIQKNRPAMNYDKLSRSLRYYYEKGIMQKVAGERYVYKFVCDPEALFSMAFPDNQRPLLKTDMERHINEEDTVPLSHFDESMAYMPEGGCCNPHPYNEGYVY
Chain of ELF1 (P32519 whole entry): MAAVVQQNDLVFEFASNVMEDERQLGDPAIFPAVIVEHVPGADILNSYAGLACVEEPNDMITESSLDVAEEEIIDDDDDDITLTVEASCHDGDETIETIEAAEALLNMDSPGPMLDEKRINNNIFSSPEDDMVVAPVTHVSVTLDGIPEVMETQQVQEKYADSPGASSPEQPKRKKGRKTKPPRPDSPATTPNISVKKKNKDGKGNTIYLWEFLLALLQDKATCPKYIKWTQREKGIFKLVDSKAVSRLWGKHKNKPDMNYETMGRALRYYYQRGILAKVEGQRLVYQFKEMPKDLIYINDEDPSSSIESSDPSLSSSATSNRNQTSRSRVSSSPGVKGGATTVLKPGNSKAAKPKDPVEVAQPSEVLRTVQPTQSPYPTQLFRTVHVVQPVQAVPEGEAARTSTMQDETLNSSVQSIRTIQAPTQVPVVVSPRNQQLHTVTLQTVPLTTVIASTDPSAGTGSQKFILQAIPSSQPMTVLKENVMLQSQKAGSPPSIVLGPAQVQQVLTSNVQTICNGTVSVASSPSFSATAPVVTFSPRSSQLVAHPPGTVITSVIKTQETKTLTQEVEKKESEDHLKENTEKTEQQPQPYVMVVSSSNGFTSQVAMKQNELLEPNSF
Chain of SPIB (Q01892 whole entry): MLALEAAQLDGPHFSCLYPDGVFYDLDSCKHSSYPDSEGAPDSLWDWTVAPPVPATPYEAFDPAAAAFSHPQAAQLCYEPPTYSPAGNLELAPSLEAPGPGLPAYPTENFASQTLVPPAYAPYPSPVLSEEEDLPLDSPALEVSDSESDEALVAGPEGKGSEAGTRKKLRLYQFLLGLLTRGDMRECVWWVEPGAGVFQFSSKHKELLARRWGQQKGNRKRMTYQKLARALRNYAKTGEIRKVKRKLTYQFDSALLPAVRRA

For GGAAGC, the binding signal in experiment [1] was 1.5 fold enrichment (6-mer frequency, TF over GST control); in experiment [2], 1.64 fold enrichment (6-mer frequency, TF over GST control); in [3], 1.45 fold enrichment (6-mer frequency, TF over GST control); in experiment [4] it was 1.85 fold enrichment (6-mer frequency, TF over GST control); in experiment [5], 1.39 fold enrichment (6-mer frequency, TF over GST control); in experiment [6] it was 1.68 fold enrichment (6-mer frequency, TF over GST control). In addition, the binding signal in [7] was 1.74 fold enrichment (6-mer frequency, TF over GST control); in experiment [8] it was 1.63 fold enrichment (6-mer frequency, TF over GST control); in [9] it was 1.77 fold enrichment (6-mer frequency, TF over GST control); in experiment [10], 1.74 fold enrichment (6-mer frequency, TF over GST control); in experiment [11], 1.79 fold enrichment (6-mer frequency, TF over GST control); in experiment [12], 1.39 fold enrichment (6-mer frequency, TF over GST control). For the same sequence, the binding signal in experiment [13] was 1.4 fold enrichment (6-mer frequency, TF over GST control); in experiment [14] it was 1.43 fold enrichment (6-mer frequency, TF over GST control); in [15], 1.54 fold enrichment (6-mer frequency, TF over GST control); in experiment [16], 1.48 fold enrichment (6-mer frequency, TF over GST control); in [17] it was 1.82 fold enrichment (6-mer frequency, TF over GST control).
As for GCTACC, the binding signal was 1.18 fold enrichment (6-mer frequency, TF over GST control) in [1]; 1.27 fold enrichment (6-mer frequency, TF over GST control) in experiment [2]; 1.25 fold enrichment (6-mer frequency, TF over GST control) in [3]; 1.26 fold enrichment (6-mer frequency, TF over GST control) in experiment [4]; 1.29 fold enrichment (6-mer frequency, TF over GST control) in [5]; 1.09 fold enrichment (6-mer frequency, TF over GST control) in [6]. Moreover, the binding signal in experiment [7] is 1.11 fold enrichment (6-mer frequency, TF over GST control); in experiment [8], 1.28 fold enrichment (6-mer frequency, TF over GST control); in experiment [9], 1.39 fold enrichment (6-mer frequency, TF over GST control); in experiment [10], 1.18 fold enrichment (6-mer frequency, TF over GST control); in [11], 1.17 fold enrichment (6-mer frequency, TF over GST control); in experiment [12], 1.23 fold enrichment (6-mer frequency, TF over GST control). Besides, the binding signal in experiment [13] was 1.24 fold enrichment (6-mer frequency, TF over GST control); in experiment [14], 1.04 fold enrichment (6-mer frequency, TF over GST control); in experiment [15], 1.08 fold enrichment (6-mer frequency, TF over GST control); in [16], 1.1 fold enrichment (6-mer frequency, TF over GST control); in [17], 1.26 fold enrichment (6-mer frequency, TF over GST control).
